In PubChem BioAssay one finds z-score and composite z-score data, which are given here for 9 compounds.

Test [1] can be described thus: E. coli DRC41 culture turbidity changes, primary screen, E. coli filamentation inducer project, strain DRC41, OD650, 48 h (AID 1152).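 Also: E. coli MC1000 strain DRC41 lacking acrAB efflux pump and sulA.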 The settings on record: E. coli DRC41 (acrAB sulA), higher = more signal, called active from +8 up or from −8 down.
The nature of test [2]: small-molecule binders of probe aLefty1, primary screen, biochemical, small-molecule microarray, 635/667 nm fluorescence (AID 1153).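 Also: score merges spot fluorescence with signal-to-noise ratio from the scanned slide images.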 The conditions noted are these: higher = more signal.
The nature of test [3]: PSAC antagonists in infected red cells, primary screen, cell-based, P. falciparum Indochina, OD700, 1 h (AID 1154). The conditions noted are these: P. falciparum Indochina infected RBC osmotic lysis, higher = more signal, called active from +8 up or from −8 down.
Test [4] can be described thus: PSAC antagonists in infected red cells, primary screen, cell-based, P. falciparum Indochina, OD700, 2 h (AID 1155).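 Also: lysis reports solute entry through the parasite surface anion channel PSAC; channel blockers reduce lysis of infected cells.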 The settings on record: P. falciparum Indochina infected erythrocytes, osmotic lysis OD700; higher = more signal, called active from +8 up or from −8 down.
The nature of test [5]: osmotic lysis modulators in infected erythrocytes, primary screen, PSAC antagonist project, cell-based, P. falciparum Indochina, OD700, 3 h (AID 1156). The conditions noted are these: higher = more signal, called active from +8 up or from −8 down.
Test [6] in a line: PSAC antagonists in infected red cells, primary screen, cell-based, P. falciparum Indochina, OD700, 18 h (AID 1157). The conditions noted are these: P. falciparum Indochina infected erythrocytes, osmotic lysis OD700, 18 h; higher = more signal, called active from +8 up or from −8 down.
Test [7] is described as follows: modulators of S6 phosphorylation in cells, primary screen, cell-based, A549, cytoblot, luminescence, serum-stimulated (AID 1158).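 Also: serum-stimulated A549 lung adenocarcinoma cells; signal is phosphorylated S6 detected by cytoblot immunostaining with HRP secondary.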 The settings on record: A549 phospho-S6 cytoblot, 5 h, higher = more signal.
The target of test [8] is NADPH oxidase 2 (Homo sapiens) (UniProt P04839). Nature of the test: NOX2-dependent H2O2 signal modulators, primary screen, NOX inhibitor project, cell-based, HEK293-NOX2, PMA-stimulated, Amplex Red fluorescence (AID 1159). Also: test concentration not given here. The conditions noted are these: 45 min, higher = more signal, called active from +8 up or from −8 down.
NADPH oxidase 2 (Homo sapiens), sequence (P04839 whole entry, looked up): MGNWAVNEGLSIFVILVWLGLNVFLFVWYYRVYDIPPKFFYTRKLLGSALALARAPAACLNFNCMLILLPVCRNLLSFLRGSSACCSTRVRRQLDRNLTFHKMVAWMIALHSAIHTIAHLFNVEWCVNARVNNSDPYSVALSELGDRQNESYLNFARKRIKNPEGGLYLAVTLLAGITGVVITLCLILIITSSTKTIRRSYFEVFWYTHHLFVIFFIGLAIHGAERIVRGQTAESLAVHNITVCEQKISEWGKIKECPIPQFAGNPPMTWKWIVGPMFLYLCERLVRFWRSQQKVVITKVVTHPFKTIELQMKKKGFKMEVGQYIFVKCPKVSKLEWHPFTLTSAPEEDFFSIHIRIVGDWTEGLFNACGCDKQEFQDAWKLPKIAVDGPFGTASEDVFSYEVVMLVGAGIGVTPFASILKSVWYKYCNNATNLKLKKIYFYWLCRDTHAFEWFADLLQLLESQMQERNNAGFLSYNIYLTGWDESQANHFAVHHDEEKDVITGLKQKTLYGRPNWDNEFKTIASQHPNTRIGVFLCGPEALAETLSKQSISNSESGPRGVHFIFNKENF
Test [9] addresses NADPH oxidase 4 (Homo sapiens) (UniProt Q9NPH5). Put plainly: NOX4-dependent H2O2 signal modulators, primary screen, NOX inhibitor project, cell-based, HEK293-NOX4, tetracycline-induced, Amplex Red fluorescence (AID 1160). The settings on record: 45 min, higher = more signal, called active from +8 up or from −8 down.
Test [10] addresses NADPH oxidase 5 (Homo sapiens) (UniProt Q96PH1). Put plainly: NOX5-dependent H2O2 signal modulators, primary screen, NOX inhibitor project, cell-based, HEK293-NOX5, Amplex Red fluorescence (AID 1161). The conditions noted are these: HEK293-NOX5, ionomycin, 45 min, higher = more signal.
A short description of test [11]: A549 cell viability effects, profiling panel, calcein-AM fluorescence, 48 h, basal (AID 1162). Also: test concentration not given here. The settings on record: higher = more signal.
The nature of test [12]: adipocyte viability effects, profiling panel, cell-based, 3T3-L1 adipocytes, calcein-AM fluorescence, 48 h, basal (AID 1163). Also: test concentration not given here. The settings on record: 3T3-L1 adipocytes viability, higher = more signal.
A short description of test [13]: HepG2 cell viability effects, profiling panel, calcein-AM fluorescence, 48 h, basal (AID 1164). Also: test concentration not given here. The conditions noted are these: higher = more signal.
Test [14] in a line: MM1S cell viability effects, profiling panel, calcein-AM fluorescence, 48 h, basal (AID 1165).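 Also: viability of MM1S multiple myeloma cells under basal unstimulated conditions; test concentration not given here.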 The settings on record: higher = more signal.
Test [15] can be described thus: basal RPMI8226 viability, no added stimulus, profiling panel, cell-based, calcein-AM fluorescence, 48 h, PK04 Diversity Set (AID 1166).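 Also: cells grown under basal conditions without added stimulus; test concentration not given here.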 The settings on record: RPMI8226 myeloma viability, higher = more signal.
A short description of test [16]: basal HepG2 mitochondrial membrane potential changes, profiling panel, cell-based, JC-1 fluorescence, 24 h, 100 nL compound (AID 1167). Also: test concentration not given here. The conditions noted are these: higher = more signal.
Test [17] can be described thus: basal 3T3-L1 adipocyte mitochondrial potential changes, profiling panel, cell-based, JC-1 fluorescence, 3T3-L1 adipocytes, 24 h, 100 nL compound (AID 1168). Also: test concentration not given here. The settings on record: JC-1 mitochondrial fluorescence, higher = more signal, called active from +8 up or from −8 down.
A short description of test [18]: basal RPMI8226 mitochondrial membrane potential changes, profiling panel, cell-based, JC-1 fluorescence, 24 h, 100 nL compound (AID 1169). Also: test concentration not given here. The conditions noted are these: RPMI8226 myeloma, JC-1 mitochondrial potential fluorescence, higher = more signal.
Test [19] in a line: basal MM1S mitochondrial membrane potential changes, profiling panel, cell-based, JC-1 fluorescence, 24 h, 100 nL compound (AID 1170). Also: test concentration not given here. The settings on record: higher = more signal.
Test [20] is described as follows: A549 lung cancer cell viability effects, profiling panel, resazurin fluorescence, 24 h, PK04 Diversity Set (AID 1171). Also: test concentration not given here. The settings on record: higher = more signal, called active from +8 up or from −8 down. A general note: Alamar Blue is a resazurin reagent that responds to reducing activity.

Calls of active or inactive are those of the source.

NADPH oxidase 5 (Homo sapiens), sequence (Q96PH1 whole entry, looked up): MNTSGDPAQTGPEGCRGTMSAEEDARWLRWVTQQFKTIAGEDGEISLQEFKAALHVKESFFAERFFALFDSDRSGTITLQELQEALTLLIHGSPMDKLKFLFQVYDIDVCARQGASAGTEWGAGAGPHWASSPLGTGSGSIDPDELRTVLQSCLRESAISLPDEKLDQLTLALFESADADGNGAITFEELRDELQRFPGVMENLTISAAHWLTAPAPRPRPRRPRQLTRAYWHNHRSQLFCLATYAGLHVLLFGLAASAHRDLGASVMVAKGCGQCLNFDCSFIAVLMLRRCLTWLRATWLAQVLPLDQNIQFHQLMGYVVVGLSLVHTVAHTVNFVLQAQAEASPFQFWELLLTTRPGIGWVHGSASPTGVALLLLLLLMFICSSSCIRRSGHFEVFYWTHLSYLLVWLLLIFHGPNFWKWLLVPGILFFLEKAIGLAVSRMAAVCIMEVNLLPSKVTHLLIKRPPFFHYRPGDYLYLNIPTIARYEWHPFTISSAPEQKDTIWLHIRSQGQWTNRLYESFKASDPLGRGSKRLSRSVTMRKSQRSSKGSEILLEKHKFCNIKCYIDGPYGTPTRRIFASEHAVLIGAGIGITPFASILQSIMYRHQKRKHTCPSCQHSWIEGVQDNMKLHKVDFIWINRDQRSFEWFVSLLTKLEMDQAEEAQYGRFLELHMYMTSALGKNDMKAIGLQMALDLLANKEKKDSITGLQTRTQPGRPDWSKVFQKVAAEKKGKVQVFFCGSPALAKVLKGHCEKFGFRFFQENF
NADPH oxidase 4 (Homo sapiens), sequence (Q9NPH5 whole entry, looked up): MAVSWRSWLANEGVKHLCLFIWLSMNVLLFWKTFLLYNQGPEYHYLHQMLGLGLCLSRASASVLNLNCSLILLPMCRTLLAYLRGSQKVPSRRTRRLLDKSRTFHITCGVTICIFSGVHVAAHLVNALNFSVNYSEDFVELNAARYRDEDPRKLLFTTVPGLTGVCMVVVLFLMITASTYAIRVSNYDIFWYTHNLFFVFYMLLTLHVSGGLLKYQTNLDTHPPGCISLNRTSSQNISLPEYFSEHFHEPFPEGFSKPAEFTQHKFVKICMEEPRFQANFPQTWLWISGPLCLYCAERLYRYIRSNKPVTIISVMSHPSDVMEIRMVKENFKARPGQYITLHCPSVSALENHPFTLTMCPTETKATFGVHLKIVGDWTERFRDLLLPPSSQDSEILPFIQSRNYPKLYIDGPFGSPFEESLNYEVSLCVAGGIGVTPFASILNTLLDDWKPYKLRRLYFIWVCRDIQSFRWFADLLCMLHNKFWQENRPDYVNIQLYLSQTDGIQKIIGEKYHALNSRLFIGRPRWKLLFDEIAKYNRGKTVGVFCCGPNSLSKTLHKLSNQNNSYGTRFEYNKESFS

Take `CC(C)(C)OC(=O)CC[C@@]1(C(=O)NCCN2CCOCC2)N=C(c2ccc(OCCCO)cc2)O[C@@H]1c1ccccc1N=[N+]=[N-]`: the z-score in test [1] was 0.0974 (inactive); in [3], 31.4 (active); in test [4], 28 (active); in [5], 3.73 (inactive); in test [6], 5.67 (inactive); in [7], -0.249. Also, the z-score was -2.91 (inactive) in [8]; 0.765 (inactive) in test [9]; -1.73 in test [10]; 1.2 in [11]; 0.698 in test [12]; 1.33 in test [13]. The z-score in test [14] was -0.849; in [15], -0.187; in test [16], 0.749; in [17], 1.66 (inactive); in [18], -0.993; in test [19] it was -0.339. Moreover, the z-score in test [20] is -0.492 (inactive). Also, the composite z-score in test [2] came out at 0.266.
For the compound `COCCCNC(=O)[C@@]1(Cc2ccccc2N=[N+]=[N-])N=C(c2ccc(OCCCO)cc2)O[C@H]1c1ccccc1N=[N+]=[N-]`, the z-score is -0.439 (inactive) in test [1]; 28.8 (active) in [3]; 25.2 (active) in test [4]; 2.41 (inactive) in test [5]; 5.91 (inactive) in test [6]; 0.621 in test [7]. Further, the z-score is -2.05 (inactive) in test [8]; 0.518 (inactive) in [9]; -2.22 in [10]; -1.84 in test [11]; 0.954 in test [12]; -1.37 in test [13]. Also, the z-score was -1.88 in [14]; -3.69 in test [15]; 1.77 in [16]; 0.221 (inactive) in test [17]; -1.22 in test [18]; -2.03 in test [19]. Further, the z-score in test [20] was -1.76 (inactive). This compound also gave a composite z-score in [2] of 0.302.
For the compound `Cc1ccc(C(C)CC(O)C2C=CC3C(=O)N(C)C(=O)C3N2NC(=O)OC(C)(C)C)o1` (stereo not given), the z-score in test [1] was -0.502 (inactive); in [3], -0.205 (inactive); in test [4] it was 0.562 (inactive); in test [5], -0.168 (inactive); in test [6], 0.435 (inactive); in test [7], -0.497. The z-score was 0.347 (inactive) in [8]; -0.202 (inactive) in test [9]; -0.701 in test [10]; 0.987 in [11]; -0.515 in test [12]; 0.917 in [13]. The z-score in test [14] is -0.193; in test [15], -0.883; in test [16] it was -0.768; in [17], -0.632 (inactive); in test [18], -0.876; in test [19], -0.357. Besides, the z-score in test [20] is 0.543 (inactive). For the same compound, in test [2], the composite z-score was determined as 0.196.
With `O=C1[C@H]2C=C(Br)[C@H](C[C@@H]2c2ccccc2)[C@@]12CO2`, the z-score in [1] was -1.47 (inactive); in [3], 1.22 (inactive); in test [4] it was 0.497 (inactive); in test [5], 0.637 (inactive); in test [6], 0.279 (inactive); in test [7], -0.327. Further, the z-score in test [8] was 0.242 (inactive); in test [9], 0.141 (inactive); in test [10], -0.855; in test [11] it was -1.18; in test [12] it was -0.559; in test [13], -0.675. Also, the z-score in test [14] is -2.95; in test [15], -2.49; in [16] it was -1.69; in [17], 0.0869 (inactive); in [18], -0.323; in test [19], -0.609. In addition, the z-score in test [20] is -0.541 (inactive). In test [2], this compound returned a composite z-score of 0.0041.
For `C=C(CCCC)/C(=C/C[C@@H](OC(C)=O)c1ccccc1OCCO)c1cnc2ccccc2c1`, the z-score in [1] was -0.19 (inactive); in test [3] it was 21.1 (active); in test [4], 4.29 (inactive); in test [5] it was 1.96 (inactive); in test [6], 1.39 (inactive); in test [7], 0.132. The z-score in test [8] is -1.87 (inactive); in [9], -1.61 (inactive); in test [10] it was -1.79; in test [11], -0.865; in test [12], 1.79; in test [13], -0.749. Also, the z-score is -2.72 in [14]; -3.31 in test [15]; 0.749 in test [16]; -1.17 (inactive) in [17]; -0.691 in test [18]; 0.61 in test [19]. For the same compound, the z-score in [20] was -1.21 (inactive). The same compound had a composite z-score in [2] of 0.082.
In the case of `COc1ccc(C(O)C2C=CC3C(=O)N(C)C(=O)C3N2N2CCCCC2)c2ccccc12` (stereo not given), the z-score was -1.53 (inactive) in [1]; 1.24 (inactive) in test [3]; 1.05 (inactive) in test [4]; 1.01 (inactive) in [5]; 0.778 (inactive) in test [6]; -1.08 in [7]. Moreover, the z-score is 0.273 (inactive) in test [8]; -1.72 (inactive) in test [9]; 1.03 in test [10]; -1.01 in test [11]; -1.14 in [12]; -0.086 in test [13]. Besides, the z-score was -0.142 in test [14]; 0.768 in test [15]; -0.874 in test [16]; -1.08 (inactive) in test [17]; -0.0496 in test [18]; 0.028 in [19]. In addition, the z-score in [20] was -0.825 (inactive). The composite z-score in test [2] came out at 0.517.
In the case of `C=CCN1C(=O)[C@]2(O[C@H](CCO)[C@@H]([Si](C)(C)c3ccc(OC)cc3)[C@@H]2C)c2cc(N3C(=O)c4cccc5cccc3c45)ccc21`, the z-score in test [1] was 0.568 (inactive); in [3] it was 6.44 (inactive); in test [4], 4.41 (inactive); in [5], 0.0626 (inactive); in test [6] it was 2.83 (inactive); in test [7] it was 1.03. Also, the z-score is 0.924 (inactive) in test [8]; 0.4 (inactive) in test [9]; 0.0361 in test [10]; -3.27 in test [11]; 0.105 in test [12]; -4.63 in test [13]. Also, the z-score in test [14] is -2.63; in test [15], -4.34; in test [16], -2.32; in [17] it was 0.697 (inactive); in [18], -0.955; in test [19], -2.28. Also, the z-score in test [20] was -5.26 (inactive). The composite z-score in test [2] was determined as 0.178.
Regarding `O=C1C2C=CC(C(O)C(c3ccccc3)c3ccccc3)N(n3cnnc3)C2C(=O)N1Cc1ccccc1` (stereo not given), the z-score was -1.48 (inactive) in test [1]; 2.36 (inactive) in [3]; 1.26 (inactive) in test [4]; -0.218 (inactive) in test [5]; 0.949 (inactive) in test [6]; -0.429 in [7]. Also, the z-score was 0.67 (inactive) in [8]; -2.83 (inactive) in test [9]; -0.766 in [10]; -1.03 in [11]; 0.0304 in test [12]; -1.13 in test [13]. In addition, the z-score in [14] is -1.09; in test [15], -0.23; in test [16], -1.26; in test [17], -1.26 (inactive); in test [18], -0.42; in test [19] it was 0.153. In test [20], the z-score is -0.387 (inactive). Besides, the composite z-score in test [2] was 0.169.
On to `C[N+](C)(C)CCCCNC(=O)[C@H]1C[C@H]2C(=O)N[C@@H](Cc3ccccc3)C(=O)N2[C@H]1c1ccc(O)cc1`, for which the z-score in [1] was 0.274 (inactive); in test [3], 0.891 (inactive); in test [4] it was 0.0222 (inactive); in test [5], -0.271 (inactive); in test [6], 0.228 (inactive); in test [7] it was 0.149. Also, the z-score in test [8] was -2.12 (inactive); in test [9], -1.27 (inactive); in test [10] it was -2.42; in [11], -0.111; in [12], -0.649; in test [13] it was 0.0005. The z-score was 0.27 in [14]; -0.546 in [15]; 0.169 in [16]; -0.333 (inactive) in test [17]; -0.831 in [18]; -1.13 in test [19]. In test [20], the z-score was -0.486 (inactive). The compound also returned a composite z-score in test [2] of -0.142.
